# Screening results deposited in PubChem by National Center for Advancing Translational Sciences (NCATS).
# IL1B secr inh = inflammasome signaling inhibition, IL-1 beta readout | THP-1 LPS/ATP IL-1B secretion, AlphaLISA, 16 h; hits give low values | activity change, % at 57.5 µM | 360,000 compounds, 4.7% hits; in the data active = activity change below about -50%; inconclusive = mostly about -30% to -49%
#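 THP-1 cells pretreated 1 hr with compounds (up to 57.5 uM final), then stimulated with LPS (250 ng/mL final) plus ATP (1.25 mM final); secreted IL-1B measured by AlphaLISA after 16 hr, decreased signal indicating inhibition.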
# HepG2 tox = counter-screen for TGF-b inhibitors: cytotoxicity in HepG2 cells. Potency, µM (top dose mostly 46.1 µM), most hits filed as cytotoxic. AID 588856. 410,000 compounds, 0.76% hits. HepG2 CAGA-GFP viability, ATP luminescence, 18 h
#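 CellTiter-Glo luminescence gave cytotoxicity after 18 hours at 37 degrees C. The cells were HepG2 CAGA-GFP in 1% FBS DMEM, stimulated with 500 pg/mL TGF-beta after compound addition. %Activity was normalised to no-cell wells (complete cell-killing) and DMSO (no toxicity), and curves were fitted and classified.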
# HT1080 IDH1KD tx = kills HT-1080 cells with IDH1 knockdown; 360,000 compounds, 2% hits; HT-1080 IDH1 knockdown viability, ATP luminescence, 48 h; Potency, µM (titrated, usually from 46.1 µM), actives largely listed as cytotoxic
#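 Assay cells: HT-1080 with IDH1 knockdown, 750 per well, RPMI/5% FBS. Exposure: 48 h at 37 °C following 2 h pre-incubation. Read: CellTiter-Glo luminescence; fitted concentration-response, curve class assigned.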
# TGFb inhibitor = TGF-b pathway inhibition; HepG2 CAGA-GFP TGF-b/SMAD3 reporter, GFP fluorescence, 18 h; TGF-beta stimulated, 500 pg/mL final; Potency, µM (doses to about 46.1 µM), hits mostly inhibitors; 410,000 compounds, 1.2% hits; also: nearly all actives have a fitted effect of over 65% in size
#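 Inhibition of TGF-beta-driven CAGA-GFP reporter expression in HEPG2 cells is measured by cellular GFP fluorescence after 18 h stimulation with 500 pg/mL recombinant TGF-beta in 1% FBS medium at 37 degrees C.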
# HT1080-NT tox = kills 2HG-producing HT-1080-NT fibrosarcoma cells; HT-1080-NT fibrosarcoma viability, CellTiter-Glo ATP luminescence, 48 h; Potency, µM (series often up to 46.1 µM), hits mostly cytotoxic; 360,000 compounds, 1.6% hits; AID 686970;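 also: NT is the 2HG producing partner of a matched IDH1 knockdown line; nearly all actives have a fitted effect of over 55% in size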
#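 Viability by CellTiter-Glo luminescence after 48 h compound exposure at 37C of HT-1080-NT cells (750/well, RPMI, 5% FBS). % activity scaled between DMSO wells and medium-only wells, then curve-fitted and categorized by curve class.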
# Giardia killer = kills Giardia lamblia; Giardia lamblia trophozoite viability; activity change, % at 7.66 µM, hits read low; 340,000 compounds, 0.15% hits; AID 540267; in the data active = activity change below about -80%; inconclusive = between about -30% and that limit;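 also: parasites exposed to compound for two days anaerobically before the ATP read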
#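 Luminescence from cellular ATP indicates surviving trophozoites (100 cells/well) following 48 hrs anaerobic compound treatment at 37 deg C; signal develops 15-30 min at room temperature.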
# Hits are given with their value; . = inactive; ? = inconclusive; / = no result shown; ! = not active in a repeat. A selection: hits, their analogues and other compounds. The true share with any hit is near 6.5%. Unless noted, calls follow the shape of the dose curve; as a rule, active = well fitted curve in the direction sought with a large enough effect; inconclusive = small, poorly fitted or top-dose-only effect, or another doubt; inactive = no such curve, though single readings can be large; an effect the other way counts as inactive or inconclusive.
SMILES,IL1B secr inh,HepG2 tox,HT1080 IDH1KD tx,TGFb inhibitor,HT1080-NT tox,Giardia killer
Cc1cccc(N2C(=O)NC(=O)/C(=C/c3ccc([N+](=O)[O-])o3)C2=O)c1,.,.,.,.,.,.
Cc1ccsc1/C=C1\C(=O)NC(=S)N(C)C1=O,-94,.,.,?,.,.
Fc1ccc(CCNCc2ccccc2Cl)cc1,.,.,.,.,.,.
N#Cc1cc2c(nc1SCC(=O)Nc1cccc(F)c1)C1CCN2CC1,/,.,/,?,/,/
COc1ccc(Cl)cc1N=Cc1c(O)n(C)c(=O)n(C)c1=O,.,.,.,.,.,.
CCOC(=O)C1(CCOc2ccccc2)CCN(Cc2cccc(O)c2)CC1,-86,.,?,.,?,.
CCOC(=O)C1(CCc2ccccc2)CCN(Cc2cccc3c2OCO3)CC1,-85,.,?,.,?,.
CCOC(=O)c1ccccc1OC(=O)NNc1ccccc1,.,.,12µM,.,5.8µM,.
CCCCCN1C(=O)c2cc(OC)ccc2[C@@]2(C(=O)OCC)Cc3cc(OC)ccc3[C@@H]12,-69,/,13µM,/,15µM,/
CN(C)CCC=C1c2ccccc2CCc2ccccc21,?,.,23µM,.,?,.
Cc1cccc(C)c1-n1nnnc1C(CCc1ccccc1)N1CCC2(CC1)C(=O)NCN2c1ccccc1 (centres undefined),.,.,.,.,.,/
CCCCn1c(=O)c(C(=O)NCc2ccncc2)c(O)c2ccccc21,.,.,?,.,.,.
O=c1c2ccccc2nc(/C=C/c2ccccc2F)n1-c1ccccc1O,-87,.,.,?,.,.
Cc1cc(C)nc(NS(=O)(=O)c2ccc(N=Cc3c(O)n(C)c(=O)n(C)c3=O)cc2)n1,.,.,.,.,.,.
O=c1[nH]c(O)c(C=NC2CCCCC2)c(=O)[nH]1,.,0.63µM,.,.,.,.
CCOc1ccccc1NC(=O)N1CCC2(CC1)OCCO2,.,.,.,.,.,.
CCOC(=O)[C@]12Cc3ccccc3[C@H]1N(Cc1ccccc1)C(=O)c1cc(F)c(F)cc12,-67,/,?,/,?,/
Cc1cccc(-n2c(O)c(/C=N/NC(=O)c3ccncc3)c(=O)[nH]c2=O)c1,/,.,?,.,.,.
C[C@]1(O)CCC2C3CC[C@H]4C[C@@H](OC(=O)CNC(=O)CN)CC[C@]4(C)C3CC[C@@]21C (some centres undefined),.,.,.,.,.,.
C=CCN1C(=O)/C(=C\c2ccc(N3CCOCC3)o2)C(=O)NC1=S,.,.,.,.,.,.
COc1ccc(N2C(=O)/C(=C/c3cc(C)n(-c4ccc(C)cn4)c3C)C(=O)NC2=S)c(OC)c1,?,.,.,.,.,.
Clc1ccc2c(N3CCNCC3)ccnc2c1,.,.,.,.,.,.
CCC(C)(C)n1nnnc1C(c1cccs1)N1CC=C(c2ccc(F)cc2)CC1 (centres undefined),-67,.,.,.,?,.
Fc1ccc(C2=CCN(C(c3cccs3)c3nnnn3CCc3ccccc3)CC2)cc1 (centres undefined),-61,.,.,.,.,.
Cc1cc(C)cc(N2C(=O)NC(=O)/C(=C/c3cccn3-c3ccc(Cl)cc3)C2=O)c1,-96,.,?,.,?,.
SMILES,IL1B secr inh,HepG2 tox,HT1080 IDH1KD tx,TGFb inhibitor,HT1080-NT tox,Giardia killer
CCOc1ccc(-n2c(O)c(/C=C3\C=Nc4ccccc43)c(=O)[nH]c2=O)cc1,.,.,.,.,.,.
Cc1ccc(CNCCc2ccccc2F)cc1,-72,.,.,.,.,.
Cc1cccc(N2C(=O)NC(=O)/C(=C\c3cccn3-c3ccc(Cl)cc3)C2=O)c1,-90,.,?,?,?,.
CC(Cc1ccccc1Sc1ccccc1)N(C)C (centres undefined),?,.,.,.,.,.
CCOC(=O)C1C(=O)N(C)C2(C)CC1c1cc(OC)ccc1O2 (centres undefined),.,.,.,.,.,.
O=c1c2ccccc2nc(/C=C/c2ccccc2)n1-c1ccccc1F,/,.,/,?,/,/
C[C@@H]1CN([C@H](C)CO)C(=O)CCCn2cc(nn2)CO[C@H]1CN(C)C(=O)Oc1cccc2ccccc12,.,10µM,.,?,.,/
O=c1c2cc(Cl)cc(Cl)c2nc(CN2CCOCC2)n1-c1ccccc1F,.,.,.,.,.,.
CC(N)Cc1c[nH]c2ccc(O)cc12 (centres undefined),.,.,.,.,?,.
Oc1ccc2c3c1O[C@H]1c4oc5ccccc5c4C[C@@]4(O)[C@@H](C2)N(CC2CC2)CC[C@]314,-65,.,?,.,?,.
CC(N)Cc1c[nH]c2ccc(OCc3cccs3)cc12 (centres undefined),-59,.,?,.,.,.
Cc1nn(C(C)(C)C)c(C)c1/C=N/OC(=O)Nc1ccc(Cl)c(Cl)c1,.,.,.,18µM,.,.
CCOc1ccc2nc(NC(=O)c3cccn(Cc4ccc(C)cc4)c3=O)sc2c1,/,.,/,.,/,/
Cc1cc(C)n(-c2nc(SCCN(C)C)c3c4c(sc3n2)CCCC4)n1,-78,.,?,?,7.9µM,.
O=c1[nH]c2ccccc2n1C1CCN(C(c2nnnn2C2CCCCC2)C2CC2)CC1 (centres undefined),.,.,.,?,.,/
COc1ccc(NS(=O)(=O)c2cc(N=Nc3c(O)[nH]c(=O)[nH]c3=O)ccc2OC)cc1Br,.,.,.,?,.,/
CCOC(=O)C1(CCc2ccccc2)CCN(Cc2cccc3cnccc23)CC1,-111,.,?,.,?,.
CN(C)CC/C=C1\c2ccccc2Sc2ccc(Cl)cc21,-57,.,?,?,21µM,.
O=C(Nc1cccc(C(F)(F)F)c1)OC1CN2CCC1CC2 (centres undefined),.,.,.,.,.,.
Cc1ccc(S(=O)(=O)N(C)C/N=C(\N)N[N+](=O)[O-])cc1,.,.,.,.,.,.
O=c1cccc2n1CC1CC2CN(c2ncnc3c2cnn3-c2ccc(Cl)cc2)C1 (centres undefined),.,.,.,.,.,.
O=C1C(=O)c2ccccc2-c2ccccc21,-108,1.3µM,1.2µM,1.1µM,0.92µM,?
O=c1c2ccccc2nc(/C=C\c2ccccc2[N+](=O)[O-])n1-c1ccccc1O,-98,.,?,?,?,.
COC1CC2C=C(C)C=CC=CC(=O)NC(c3ccccc3)CC=CCCC(O)CC(=O)C2=C1O (centres undefined),-113,.,1.6µM,?,1.8µM,/
Cc1ccc(-n2c(/C=C/c3ccccc3)nc3ccccc3c2=O)cc1C,/,.,/,.,/,/
COc1cccc(C(c2nnnn2C(C)(C)C)N2CCC3(CC2)C(=O)NCN3c2ccccc2)c1OC (centres undefined),?,.,?,.,?,/
